This is an account of results in PubChem BioAssay (NCATS).

Records with an inconclusive call do not appear. Values without a mark were called inactive. Calls of active or inactive are those of the source. Calls follow the shape of the dose curve; as a rule, active = well fitted curve in the direction sought with a large enough effect; inconclusive = small, poorly fitted or top-dose-only effect, or another doubt; inactive = no such curve, though single readings can be large; an effect the other way counts as inactive or inconclusive.

Experiment [1] can be described thus: Viability qHTS for spleen associated tyrosine kinase inhibitor (SYKi) drug resistant MV4-11 cells (AID 1963824). Also: nearly all actives have a fitted effect of over 35% in size. Also: potency is read from the fitted curve at half-maximal effect. In short, it runs like this: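 SYK-inhibitor-resistant MV4-11 AML cells were seeded at 500 per well onto compound and cultured 72 hours (37 °C, 5% CO2). CellTiter-Glo was then added, and after 10 min at room temperature, luminescence gave viability.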
(qHTS replaces the single test concentration by a dilution series.)

Experiment [2] in a line: Quantitative highthroughput screen to assess conditional lethalithy of NOMO1 cells grown in RPMI1640 with untreated serum (RPMI+s) (AID 1963876).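 Also: 100% = DMSO wells and 0% = empty wells without cells; nearly all actives have a fitted effect of over 35% in size.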 In short, it runs like this: (§1)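 Each medium arm—HPLM with 10% dialyzed FBS, or RPMI1640 with 5 mM glucose and 10% untreated or dialyzed FBS—was screened against an 11-point, 3-fold compound titration for 48 h at 37 °C, with CellTiter-Glo luminescence as endpoint.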

Experiment [3] is described as follows: Quantitative highthroughput screen to assess conditional lethalithy of NOMO1 cells grown in RPMI1640 with dialyzed fetal bovine serum (RPMI+ds) (AID 1963877).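 Also: series mostly up to about 46 µM; 100% = DMSO control wells and 0% = empty wells; nearly all actives have a fitted effect of over 30% in size.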 Put shortly:
as §1

Experiment [4] is described as follows: Quantitative highthroughput screen to assess conditional lethalithy of NOMO1 cells grown in Human Plasma-Like Medium with dialyzed fetal bovine serum (HPLM+ds) (AID 1963878).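 Also: 100% = DMSO wells and 0% = empty wells on each plate; nearly all actives have a fitted effect of over 35% in size.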 Put shortly: as §1
Experiment [5] in a line: Quantitative highthroughput screen to assess conditional lethalithy of P12 Ichikawa cells grown in Human Plasma-Like Medium with dialyzed fetal bovine serum (HPLM+ds) (AID 1963879). Also: series mostly up to about 46 µM; nearly all actives have a fitted effect of over 35% in size. To be noted: Potency: viability. In short, it runs like this:
as §1

The nature of experiment [6]: Quantitative highthroughput screen to assess conditional lethalithy of P12 Ichikawa cells grown in RPMI1640 with dialyzed fetal bovine serum (RPMI+ds) (AID 1963880). To be noted: Potency: P12-Ichikawa viability. In short, it runs like this:
as §1

Experiment [7] in a line: Quantitative highthroughput screen to assess conditional lethalithy of P12 Ichikawa cells grown in RPMI1640 with untreated serum (RPMI+s) (AID 1963881). To be noted: Potency: viability. In short, it runs like this:
as §1

Experiment [8] is described as follows: Quantitative highthroughput screen to assess conditional lethalithy of SEM cells grown in Human Plasma-Like Medium with dialyzed fetal bovine serum (HPLM+ds) (AID 1963882). Put shortly: as §1
Experiment [9] can be described thus: Quantitative highthroughput screen to assess conditional lethalithy of SEM cells grown in RPMI1640 with unreated serum (RPMI+s) (AID 1963883). Put shortly: as §1

For `Cc1cc(Nc2ncnc3ccc(NC4=NC(C)(C)CO4)cc23)ccc1Oc1ccn2ncnc2c1`, the Potency in [1] is 16.4 µM (active). `CSCC1OC(n2cnc3c(N)ncnc32)C(O)C1O` (configuration not stated): the Potency entry in experiment [1] is “inactive”. Consider `Cc1ccc(NC(=O)Nc2nnc(Sc3ncnc4cc(OCCCN5CCOCC5)ccc34)s2)cc1`, for which, in experiment [1], the Potency is 0.0166 µM (active). For the compound `CNS(=O)(=O)c1ccccc1Nc1nc(Nc2ccc(N3CCN(C)CC3)cc2OC)ncc1Cl`, the Potency in experiment [1] was 0.0366 µM (active). As for `CCCOC(c1cc2nccc(C(=O)O)c2[nH]1)c1ccccc1Cl` (configuration not stated), the Potency result in [1] was “inactive”. On the same count and under the same terms, to `CC1CCN(C(c2ccc(F)cc2)c2ccc(C(C)C(=O)O)cc2-c2ccc(C(F)(F)F)cc2)CC1` (configuration not stated) belongs 6.51 µM (active); to `O=C1c2ccc(Nc3ccc(F)cc3F)cc2CCc2ccc(OCC(O)CO)cc21` (configuration not stated), 9.2 µM (active); to `CC1(C)[C@@H]2CC=C(CO[C@@H]3O[C@H](CO[C@@H]4OC[C@H](O)[C@H](O)[C@H]4O)[C@@H](O)[C@H](O)[C@H]3O)[C@H]1C2`, “inactive”. As to `CC1=CC2/C=C(\C)CCC3OC(C)(C)OC3CCC(=O)C23C(=O)NC(CC(C)C)C3C1C` (configuration not stated), the Potency in experiment [1] is 7.96 µM (active). Regarding `C/C=C(\C)C(=O)OC1C(C)C2(O)C3C=C(C)C(=O)C3CC(CO)=CC2C2C(C)(C)C12OC(C)=O` (configuration not stated), in [1], the Potency result is “inactive”. The same measure, in the same setting: to `O=C(CC1NCCC[C@H]1O)Cn1cnc2cc(Br)c(Cl)cc2c1=O` (some centres not stated) belongs “inactive”; to `CN1CCC(c2cn(C)c3ccc(OS(=O)(=O)c4c(F)cccc4F)cc23)CC1`, 14.6 µM (active). As for `Nc1nc(NCC2CCC(CNS(=O)(=O)c3cccc4ccccc34)CC2)nc2ccccc12` (configuration not stated), the Potency in [1] was 2.31 µM (active). `COc1ccc(-c2ccc3c(N4CCOCC4C)nc(N4CCOCC4C)nc3n2)cc1CO` (configuration not stated): in experiment [1], the Potency was 0.103 µM (active). On to `C=C1C(=O)O[C@@H]2C[C@H](C)[C@@H]3CC(=O)C(C)=C3C[C@H]12`, for which the Potency in experiment [1] was 1.16 µM (active).

Regarding `O=c1[nH]ccc2nc(-c3ccc(CN4CCC(c5nc(-c6ccccn6)n[nH]5)CC4)cc3)c(-c3ccccc3)cc12`, in [1], the Potency was 9.2 µM (active).

As to `COc1c2c(c(C)c3c1C(=O)OC3)OC1(C)CC(O)C34OC(OC)(CCC3(C)C1C2)OC4(C)CO` (configuration not stated), in experiment [1], the Potency entry is “inactive”. On to `Cc1cc(Nc2nc(NC(C)c3ccc(F)cc3)c(C#N)cc2F)n[nH]1` (configuration not stated), for which, in experiment [1], the Potency is 0.461 µM (active). Same read-out and setting: to `CCOC(=O)Nc1nc2ccccc2[nH]1` belongs 10.3 µM (active). With `O=C(O)/C=C/c1ccc(O[C@@H]2O[C@H](CO)[C@@H](O)[C@H](O)[C@H]2O)cc1`, the Potency entry in [1] is “inactive”.

Take `Cc1cc(C)c(Nc2ccnc(Nc3ccc(C#N)cc3)n2)c(C)c1`: the Potency in experiment [1] was 4.11 µM (active). On to `CCCCCCCCCCCCOCCOCCOCCOCCOCCOCCOCCOCCOCCO`, for which the Potency in experiment [1] is 5.96 µM (active).

For the compound `Fc1ccccc1CNCc1ccc(-c2ccnc3[nH]ccc23)cc1`, the Potency in [1] is 9.2 µM (active).

For the compound `C/C=C(\C)C(=O)OC[C@H]1O[C@H](O[C@H]2O[C@H](CO)[C@@H](OC(=O)/C(C)=C/C)[C@H](O)[C@H]2O[C@@H]2O[C@H](CO)[C@@H](O)[C@H](O)[C@H]2O)[C@H](O[C@@H]2O[C@H](CO)[C@@H](O)[C@H](O)[C@H]2O)[C@@H](O)[C@@H]1O`, the viability, % of control in experiment [1] is 92.1% [at 9.25 µM]. Turning to `CC(C)=C/C=C\[C@H](C)[C@H]1CC[C@]2(C)C[C@@H]3C(C)=CC(=O)C3/C(CO)=C\C[C@@H]12` (some centres not stated), the Potency in [1] is 14.3 µM (active). For the compound `C=C(C)C(=O)OC1[C@@H]2C(=C)C(=O)O[C@@H]2C[C@@H](C)[C@@H]2C=CC(=O)[C@@]12C` (some centres not stated), in experiment [1], the Potency is 2.86 µM (active). On to `CN1CCN(C(=O)c2cc3cc(Cl)ccc3[nH]2)CC1`, for which the Potency in [1] is 8.2 µM (active). Take `C=C1C(=O)OC[C@@H]1C/C=C(\C)CC1CC(C)C(=O)O1` (some centres not stated): the Potency in experiment [1] was 13 µM (active). With `O=C1[C@H](Cc2ccc(O)cc2)N2C(=O)CCN(C(=O)NCc3ccccc3)[C@H]2CN1Cc1cccc2ccccc12`, the Potency in experiment [1] was 1.48 µM (active). Consider `OC(CC1c2ccccc2-c2cncn21)C1CCCCC1` (configuration not stated), for which, in [1], the Potency was 20.6 µM (active). Take `Cc1cc(O)cc(Oc2cc(C)c(C(=O)O)c(O)c2)c1`: the Potency result in experiment [1] was “inactive”.

Turning to `Nc1ncnc2c1c(I)cn2C1OC(CO)C(O)C1O` (configuration not stated), the Potency in experiment [1] is 0.411 µM (active). For `COc1ccc(N2CCOCC2)c2sc(NC(=O)N3CCC(C)(O)CC3)nc12`, the Potency result in experiment [1] was “inactive”. For `CC1=C[C@@H]2[C@H]3[C@@H]4O[C@@](C)(CC[C@H]4O)[C@H]3CC(=O)[C@]23C(=O)N[C@@H](CC(C)C)[C@@H]3[C@@H]1C`, the Potency in [1] is 8.05 µM (active).

Turning to `C[C@]12C=C[C@@]3(CCC4[C@](C)(CO)CCC[C@@]4(C)C3CC1)C2` (some centres not stated), the Potency in [1] is 9.2 µM (active).

Turning to `CCc1ccc2nc(Nc3cc(Cc4ccccc4)nc(NC4CCC(O)CC4)n3)sc2c1` (configuration not stated), the Potency in [1] was 6.61 µM (active). For `COc1ccc([C@@]2(O)c3c(ccc(CC=C(C)C)c3O)NC(=O)[C@@H]2OC)cc1`, in experiment [1], the Potency is 14.3 µM (active). In the case of `O=C(O)c1cccc(CN2C(=O)/C(=C(\c3ccccc3)c3ccc(Cl)cc3)c3ccccc32)c1`, the Potency in [1] was 20.6 µM (active). Consider `Cc1ccccc1C(=O)Nc1ccc(C(=O)N2CCCC(O)c3cc(Cl)ccc32)c(C)c1` (configuration not stated), for which the Potency in experiment [1] is 20.9 µM (active). Also, the Potency entry in [2], in experiment [3], in [4], in experiment [5], in experiment [6] and in [7] was “inactive” each time. In addition, the Potency result in experiment [8] and in experiment [9] was “inactive” each time. Turning to `C=C(C(=O)O)[C@@H]1CC[C@@]2(C)CCC[C@@](C)(O)[C@@H]2C1`, the Potency result in experiment [1] is “inactive”.

For `COc1ccc2c(c1)CN(C(=O)CCN1CCC(Cc3ccccc3)CC1)CCS2`, the Potency in experiment [1] is 8.93 µM (active). For `C=CC(C)(C)C12CC3C(=O)NC(Cc4cnc[nH]4)C(=O)N3C1Nc1ccccc12` (configuration not stated), in experiment [1], the Potency result is “inactive”. With `O=C(NCc1ccccc1)[C@H](Cc1ccccc1)NC(=O)[C@H]1O[C@@H]1C(=O)NCCc1ccc(O)cc1`, the Potency in experiment [1] was 13.2 µM (active). On to `CO[C@H]1/C=C\O[C@@]2(C)Oc3c(C)c(O)c4c(O)c(c(/C=N\N5CCN(C6CCCC6)CC5)c(O)c4c3C2=O)NC(=O)/C(C)=C\C=C/[C@H](C)[C@H](O)[C@@H](C)[C@@H](O)[C@@H](C)[C@H](OC(C)=O)[C@@H]1C`, for which the Potency in experiment [1] was 10 µM (active).
